# Records with an inconclusive call do not appear. Active and inactive are the calls of the source. The call rests on the fitted dose curve; in most records, active means well fitted curve in the direction sought with a large enough effect; inconclusive means small, poorly fitted or top-dose-only effect, or another doubt; inactive means no such curve, though single readings can be large; an effect the other way counts as inactive or inconclusive. Residues, ends and D or L forms follow the SMILES beside them. *: point of attachment. Cbz = O=C(OCc1ccccc1)*
# Experiments:
# [1] = Quantitative High-Throughput drug screen in 47 multiple myeloma cell lines against the NCATS MIPE library collection: KMM1_JCRB cell viability assay (AID 1918960); further: nearly all actives have a fitted effect of over 30% in size
# Outline: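 Luminescence from CellTiter-Glo, taken after 5 min at room temperature, reports cellular ATP as viability. Cells (500 per well) had been treated 48 h at 37 °C with MIPE 4.0 compounds, scaled between DMSO and medium-only controls.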
# [2] = Quantitative High-Throughput drug screen in 47 multiple myeloma cell lines against the NCATS MIPE library collection: KHM11_PLB cell viability assay (AID 1918962); further: nearly all actives have a fitted effect of over 35% in size
# Outline: (§1)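 Myeloma cell lines, 500 cells per well, exposed to MIPE 4.0 library compounds for 48 h at 37C, 5% CO2. Viability from ATP by CellTiter-Glo luminescence; normalised to DMSO (100%) and media-only (0%) wells.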
# [3] = Quantitative High-Throughput drug screen in 47 multiple myeloma cell lines against the NCATS MIPE library collection: JIM3_ECACC cell viability assay (AID 1918963; further: nearly all actives have a fitted effect of over 35% in size)
# Outline: as §1
# [4] = Quantitative High-Throughput drug screen in 47 multiple myeloma cell lines against the NCATS MIPE library collection: JIM1_ECACC cell viability assay (AID 1918964)
# Outline: (§2)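 Luminescent ATP measurement with CellTiter-Glo gives viability, scaled between DMSO-only wells (100%) and media-only wells (0%). Cells, 500 per well, faced library compounds for 48 hours at 37C.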
# [5] = Quantitative High-Throughput drug screen in 47 multiple myeloma cell lines against the NCATS MIPE library collection: INA6_PLB cell viability assay (AID 1918965; further: nearly all actives have a fitted effect of over 55% in size)
# Outline: as §1
# [6] = Quantitative High-Throughput drug screen in 47 multiple myeloma cell lines against the NCATS MIPE library collection: JJN3_DSMZ cell viability assay (AID 1918966; further: nearly all actives have a fitted effect of over 50% in size)
# Outline: as §2
# [7] = Quantitative High-Throughput drug screen in 47 multiple myeloma cell lines against the NCATS MIPE library collection: H1112_PLB cell viability assay (AID 1918967; further: nearly all actives have a fitted effect of over 30% in size)
# Outline: as §2
# [8] = Quantitative High-Throughput drug screen in 47 multiple myeloma cell lines against the NCATS MIPE library collection: Karpas25_ECACC cell viability assay (AID 1918968; further: nearly all actives have a fitted effect of over 35% in size)
# Outline: as §2
# [9] = Quantitative High-Throughput drug screen in 47 multiple myeloma cell lines against the NCATS MIPE library collection: KMS27_JCRB cell viability assay (AID 1918970); details: KMS27 myeloma cells, CellTiter-Glo ATP viability, 48 h; viability (% of DMSO): at 45.8 µM (top of the series); further: nearly all actives have a fitted effect of over 30% in size
# Outline: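 Each line is seeded at 500 cells per well and treated with library compounds for 48 hours under 37 °C, 5% CO2. CellTiter-Glo is then added for 5 min at room temperature before median relative luminescence is recorded.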
# Potency means the concentration at half of the fitted maximal effect.
Compound,Potency [1],Potency [2],Potency [3],Potency [4],Potency [5],Potency [6],Potency [7],Potency [8],Potency [9]
C=CCNC1=C2C[C@@H](C)C[C@H](OC)[C@@H](O)[C@@H](C)C=C(C)[C@H](OC(N)=O)[C@@H](OC)C=CC=C(C)C(=O)NC(=CC1=O)C2=O,148 nM (active),590 nM (active),2640 nM (active),662 nM (active),209 nM (active),332 nM (active),14800 nM (active),1480 nM (active),105 nM (active)
CCOC(=O)[C@H](CCc1ccccc1)N[C@@H](C)C(=O)N1[C@@H](C(=O)O)C[C@H]2CCC[C@@H]21,7430 nM (active),9350 nM (active),13200 nM (active),5260 nM (active),7430 nM (active),–,14800 nM (active),7430 nM (active),7430 nM (active)
Cc1cc(Nc2ncc3c(n2)N(C)C(=O)N(c2cc(NC(=O)c4cccc(C(F)(F)F)c4)ccc2C)C3)n(C)n1,1180 nM (active),372 nM (active),2640 nM (active),118 nM (active),469 nM (active),1320 nM (active),2640 nM (active),372 nM (active),1870 nM (active)
Cc1cnn(C)c1C(=O)Nc1cc(Nc2ccc3c(C=Cc4ccccn4)n[nH]c3c2)ccc1F,1660 nM (active),18700 nM (active),5260 nM (active),10500 nM (active),4180 nM (active),23500 nM (active),8330 nM (active),4690 nM (active),2640 nM (active)
CC(=O)N1CCN(c2ccc(OCc3nn(C)c(C)c3-c3cccc4c(CCCOc5cccc6ccccc56)c(C(=O)O)n(Cc5cccnc5)c34)cc2)CC1,1180 nM (active),2350 nM (active),3320 nM (active),469 nM (active),33.2 nM (active),–,132 nM (active),83.3 nM (active),74.3 nM (active)
O=C1NCCc2[nH]c(-c3ccncc3)cc21,1050 nM (active),2090 nM (active),7430 nM (active),662 nM (active),1320 nM (active),2090 nM (active),4180 nM (active),2960 nM (active),1320 nM (active)
C[C@@H]1CC[C@@]2(OC1)OC1CC3C4CC=C5CC(O)CCC5(C)C4CCC3(C)C1[C@@H]2C (stereo partly specified),inactive,inactive,inactive,inactive,–,inactive,inactive,inactive,inactive
COc1cc(C)c(Sc2cnc(NC(=O)c3ccc(CNC(C)C(C)(C)C)cc3)s2)cc1C(=O)N1CCN(C(C)=O)CC1 (stereo unspecified),3320 nM (active),14800 nM (active),3720 nM (active),1480 nM (active),14800 nM (active),10500 nM (active),5900 nM (active),4690 nM (active),–
FC(F)(F)c1ccc(Nc2nc3ccc(Oc4ccnc(-c5ncc(C(F)(F)F)[nH]5)c4)cc3[nH]2)cc1,18700 nM (active),20900 nM (active),23500 nM (active),11800 nM (active),18700 nM (active),20900 nM (active),–,20900 nM (active),23500 nM (active)
O=C1NC(=O)C(=Cc2ccc3nccc(-c4ccncc4)c3c2)S1,132 nM (active),46.9 nM (active),296 nM (active),29.6 nM (active),148 nM (active),93.5 nM (active),1050 nM (active),29.6 nM (active),29.6 nM (active)
c1ccc(CNc2nc(NCc3ccccc3)c3ccccc3n2)cc1,4690 nM (active),8330 nM (active),16600 nM (active),8330 nM (active),7430 nM (active),23500 nM (active),11800 nM (active),5900 nM (active),5900 nM (active)
CN(CC(=O)N(Cc1ccc(C2CCCCC2)cc1)c1ccc(C(=O)O)c(O)c1)S(=O)(=O)c1c(F)c(F)c(F)c(F)c1F,10500 nM (active),14800 nM (active),9350 nM (active),3320 nM (active),6620 nM (active),–,18700 nM (active),5260 nM (active),3320 nM (active)
COc1ccc(C[C@@H](C)[C@@H](C)Cc2ccc(OC)c(OC)c2)cc1OC,235 nM (active),148 nM (active),418 nM (active),–,662 nM (active),833 nM (active),296 nM (active),662 nM (active),166 nM (active)
O=C(O)C[C@H](O)C[C@H](O)C=Cc1c(C2CC2)nc2ccccc2c1-c1ccc(F)cc1,5900 nM (active),7430 nM (active),14800 nM (active),935 nM (active),4180 nM (active),–,13200 nM (active),4690 nM (active),3320 nM (active)
COc1cc2c(Nc3ccc(Cl)c(Cl)c3F)ncnc2cc1OCC1C[C@@H]2CN(C)C[C@H]2C1,18700 nM (active),5900 nM (active),4180 nM (active),14800 nM (active),1480 nM (active),–,2350 nM (active),2350 nM (active),5900 nM (active)
C=C(C)[C@@H]1CC[C@]2(C(=O)O)CC[C@]3(C)[C@H](CC[C@@H]4[C@@]5(C)CC[C@H](O)C(C)(C)[C@@H]5CC[C@]43C)[C@@H]12,inactive,3720 nM (active),inactive,inactive,inactive,–,–,–,inactive
COc1ccc(Nc2nccc(NCCO)n2)cc1,inactive,inactive,inactive,inactive,–,–,inactive,inactive,inactive

Compound,Potency [1],Potency [2],Potency [3],Potency [4],Potency [5],Potency [6],Potency [7],Potency [8],Potency [9]
C=CC[C@@H]1C=C(C)C[C@H](C)C[C@H](OC)[C@H]2O[C@@](O)(C(=O)C(=O)N3CCCC[C@H]3C(=O)O[C@H](C(C)=C[C@@H]3CC[C@H](O)[C@H](OC)C3)[C@@H](C)[C@@H](O)CC1=O)[C@@H](C)C[C@@H]2OC,2090 nM (active),2640 nM (active),3720 nM (active),1180 nM (active),935 nM (active),662 nM (active),3320 nM (active),2960 nM (active),743 nM (active)
NC(=O)c1cccc(-c2cccc(OC(=O)NC3CCCCC3)c2)c1,inactive,inactive,inactive,inactive,–,inactive,inactive,–,–
Cc1ncc(-c2ccnc(Nc3ccc(S(C)(=O)=O)cc3)n2)n1C(C)C,1480 nM (active),1660 nM (active),2350 nM (active),2350 nM (active),1180 nM (active),2090 nM (active),4180 nM (active),2350 nM (active),2640 nM (active)
CCCCCCCCCCCC(CC1OC(=O)C1CCCCCC)OC(=O)C(CC(C)C)NC=O (stereo unspecified),inactive,inactive,inactive,inactive,332 nM (active),23500 nM (active),–,inactive,–
O=C(O)C=Cc1ccc(Cn2ccnc2)cc1,inactive,inactive,inactive,inactive,–,inactive,inactive,inactive,–
CC(C)C[C@@H](C=O)NC(=O)[C@H](CC(C)C)NC(=O)[C@H](CC(C)C)NC(=O)OCc1ccccc1 (Cbz-Leu-Leu-Leu-aldehyde),83.3 nM (active),187 nM (active),526 nM (active),209 nM (active),148 nM (active),469 nM (active),264 nM (active),235 nM (active),166 nM (active)
CN(C)CC[C@H](c1ccc(Cl)cc1)c1ccccn1,inactive,inactive,inactive,–,inactive,inactive,inactive,inactive,–
CC(=O)OCC(=O)[C@@]1(O)CC[C@H]2[C@@H]3CCC4=CC(=O)CC[C@]4(C)[C@@H]3C(=O)C[C@@]21C,inactive,inactive,inactive,inactive,–,–,inactive,inactive,inactive
C[C@H](NCc1ccc2c(c1)nc(NC(=O)c1ccc(-c3cn[nH]c3)s1)n2CCc1ccccc1)C(C)(C)C,833 nM (active),590 nM (active),1480 nM (active),418 nM (active),833 nM (active),1180 nM (active),1660 nM (active),1480 nM (active),418 nM (active)
O=[N+]([O-])c1cn2c(n1)OC[C@@H](OCc1ccc(OC(F)(F)F)cc1)C2,inactive,inactive,inactive,inactive,–,–,inactive,inactive,–
O=C(CCCCCCC(=O)Nc1cccnc1)NO,1660 nM (active),8330 nM (active),16600 nM (active),4180 nM (active),833 nM (active),4180 nM (active),5900 nM (active),1660 nM (active),7430 nM (active)
O=C1c2cccc(O)c2C(=O)c2c(O)cc(CO)cc21,inactive,inactive,inactive,inactive,–,–,inactive,–,inactive
N[C@H]1CN(c2c(F)cc3c(=O)c(C(=O)O)cn(C4C[C@@H]4F)c3c2Cl)CC12CC2 (stereo partly specified),inactive,inactive,inactive,inactive,–,–,inactive,–,inactive
COC(=O)[C@H](CCCN=C(N)N)NS(=O)(=O)c1ccc(C)cc1,inactive,inactive,–,inactive,–,–,inactive,–,inactive
COc1ccc(Nc2cc(-c3cnc(N)nc3)nc(N3CCOCC3)n2)cn1,590 nM (active),4180 nM (active),3720 nM (active),–,4180 nM (active),4690 nM (active),–,1660 nM (active),372 nM (active)
C=Cc1c(C)c2cc3nc(cc4[nH]c(cc5nc(cc1[nH]2)C(C)=C5CCC(=O)O)c(CCC(=O)OC)c4C)[C@@]1(C)C3=CC=C(C(=O)OC)[C@H]1C(=O)OC,187 nM (active),526 nM (active),–,148 nM (active),209 nM (active),29.6 nM (active),235 nM (active),132 nM (active),132 nM (active)

# From PubChem BioAssay (NCATS)
